From PubChem BioAssay AID1159580 (chemical genetic matrix, 2015)
Several values for one entry are separate records, joined by “and”; a condition that tells them apart may be missing. Equal values may be shown once. The campaign covered roughly 5,500 compounds. About 2,000 (36%) were called active. About 18% were inconclusive and are not listed. Rule as the data show it: active = normalized growth mostly below about 0.91 (no sharp cut-off); inconclusive = no clear call, values can overlap the other calls; inactive = mostly above about 0.92. Some of the results follow.

Experiment: chemical genetic growth profiling, strain panel (AID 1159580);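 also: tested at 20 µM; growth read once vehicle control cultures reached saturation at 30 °C; 1 = growth at the plate median or of vehicle wells; lower values mean less growth of the strain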
Conditions: S. cerevisiae deletion strains, growth OD

Measured: normalized growth

CCN(CC)CCCC(C)Nc1ccnc2cc(Cl)ccc12 (configuration not stated)
inactive: locus YAL013W, strain DEP1, active compounds read low 1.02 and 1.01 | locus YAL021C, strain ccr4, active compounds read low 1.04 | locus YAL026C, strain drs2, active compounds read low 1.02 | locus YAL030W, strain snc1, active compounds read low 1.02 | locus YAL040C, strain CLN3, active compounds read low 1.01 | locus YBL061C, strain skt5, active compounds read low 1.03 | locus YBR009C, strain hhf1, active compounds read low 1.01 | locus YBR021W, strain FUR4, active compounds read low 0.976 | locus YBR023C, strain chs3, active compounds read low 1.03 | locus YBR171W, strain sec66, active compounds read low 1.05 | locus YBR229C, strain ROT2, active compounds read low 1.01 | locus YBR231C, strain swc5, active compounds read low 1.03 | locus YBR279W, strain paf1, active compounds read low 1.02 | locus YCL011C, strain gbp2, active compounds read low 1.04 | locus YCL016C, strain dcc1, active compounds read low 1.03 | locus YCL029C, strain bik1, active compounds read low 1.01 | locus YCL061C, strain MRC1 (second series), active compounds read low 1.01 | locus YCL069W, strain vba3, active compounds read low 1.03 | locus YCR088W, strain abp1, active compounds read low 1.02 | locus YDL005C, strain med2, active compounds read low 1.03 | locus YDL035C, strain GPR1, active compounds read low 0.995 | locus YDL040C, strain nat1, active compounds read low 1.03 | locus YDL074C, strain BRE1, active compounds read low 1.04 | locus YDL101C, strain DUN1, active compounds read low 1.04 | locus YDL134C, strain PPH21, active compounds read low 0.985 | locus YDL185W, strain tfp1, active compounds read low 1 | locus YDL192W, strain arf1, active compounds read low 1 | locus YDR001C, strain nth1, active compounds read low 1.03 | locus YDR069C, strain doa4, active compounds read low 0.998 | locus YDR101C, strain arx1, active compounds read low 0.993 | locus YDR137W, strain rgp1, active compounds read low 1.06 | locus YDR159W, strain sac3, active compounds read low 1.06 | locus YDR162C, strain NBP2, active compounds read low 1.01 | locus YDR195W, strain ref2 1.07 | locus YDR297W, strain sur2, active compounds read low 1.03 | locus YDR318W, strain mcm21, active compounds read low 1.02 | locus YDR334W, strain swr1, active compounds read low 1.03 | locus YDR335W, strain msn5, active compounds read low 1.03 | locus YDR363W, strain ESC2, active compounds read low 1.01 | locus YDR388W, active compounds read low 1.01 | locus YDR392W, strain spt3, active compounds read low 0.937 | locus YDR502C, strain sam2, active compounds read low 0.995 | locus YEL003W, strain gim4, active compounds read low 1.03 | locus YEL037C, strain rad23, active compounds read low 1.03 | locus YEL061C, strain CIN8 (second series), active compounds read low 1.03 | locus YEL061C, strain CIN8, active compounds read low 1.01 | locus YER002W, strain NOP16, active compounds read low 0.994 | locus YER015W, strain faa2, active compounds read low 1.03 | locus YER016W, strain bim1, active compounds read low 1 | locus YER110C, active compounds read low 1.02 | locus YER111C, strain swi4, active compounds read low 1.04 | locus YER155C, strain BEM2 (second series), active compounds read low 0.966 | locus YER155C, strain BEM2, active compounds read low 1.01 | locus YER167W, strain BCK2, active compounds read low 1.01 | locus YFR010W, strain ubp6, active compounds read low 1.03 | locus YGL078C, strain dbp3, active compounds read low 1.02 | locus YGL086W, strain mad1, active compounds read low 0.996 | locus YGL167C, strain pmr1, active compounds read low 1.04 | locus YGL173C, strain kem1, active compounds read low 1.04 | locus YGL227W, strain vid30, active compounds read low 1.03 | locus YGL240W, strain doc1, active compounds read low 1.03 | locus YGL248W, strain PDE1, active compounds read low 1.04 | locus YGL253W, strain hxk2, active compounds read low 1.01 | locus YGR135W, strain pre9, active compounds read low 1.04 | locus YGR252W, strain gcn5, active compounds read low 1.02 | locus YHR013C, strain ard1, active compounds read low 0.965 | locus YHR027C, strain rpn1, active compounds read low 1.03 | locus YHR030C, strain SLT2, active compounds read low 1 and 0.96 | locus YHR079C, strain IRE1 (second series), active compounds read low 1.01 | locus YHR079C, strain IRE1, active compounds read low 0.961 | locus YHR094C, strain hxt1, active compounds read low 1.01 | locus YHR129C, strain ARP1, active compounds read low 1.02 | locus YHR142W, strain chs7, active compounds read low 1.04 | locus YHR200W, strain rpn10, active compounds read low 1.01 | locus YIL066C, strain RNR3, active compounds read low 1.02 | locus YIL073C, strain SPO22, active compounds read low 1.01 | locus YIL125W, strain kgd1, active compounds read low 1 | locus YIR030C, strain dcg1, active compounds read low 1 | locus YJL092W, strain hpr5, active compounds read low 1.02 | locus YJL095W, strain BCK1 (second series), active compounds read low 1.03 | locus YJL095W, strain BCK1, active compounds read low 1.07 and 0.962 | locus YJL115W, strain asf1, active compounds read low 1.05 | locus YJL129C, strain trk1, active compounds read low 1.02 | locus YJL134W, strain LCB3, active compounds read low 1.01 | locus YJL154C, strain vps35, active compounds read low 1.02 | locus YJL164C, strain tpk1, active compounds read low 1.02 | locus YJL166W, strain qcr8, active compounds read low 1 | locus YJL168C, strain set2, active compounds read low 1.01 | locus YJL187C, strain SWE1 (second series), active compounds read low 1.05 | locus YJL187C, strain SWE1, active compounds read low 1.03 | locus YJR043C, strain POL32, active compounds read low 0.981 | locus YJR066W, strain TOR1, active compounds read low 0.979
